Assay results taken from PubChem BioAssay (EPA / NIEHS).
Inconclusive results are not listed. Some structures have more than one record in an assay (separate samples or runs), and their calls can disagree. Active and inactive are the calls of the source. How the source made its calls, unless noted: active means hit-call score of the fitted dose curve at least 0.9, where 1 is the maximum; inactive means score below 0.9.

Key:
[1] = ATG_M_32_TRANS: Attagene TRANS-FACTORIAL HepG2 Assay for M32 Transcription Factor (Internal Marker) (AID 2282984; active means hit-call score of the fitted dose curve at least 0.9, where 1 is the maximum;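 further: transcript level of a background control reporter unit measured by RT-PCR and capillary electrophoresis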); details: HepG2 Attagene TRANS M32 internal marker reporter
Outline: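 Cell-based TRANS-format assay in HepG2: exogenous chimeric GAL4 reporter units transiently expressed, compounds applied 24 h. Reporter mRNA detected by RT-PCR plus capillary electrophoresis; this readout is an internal background marker.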

[2] = molecular target: Transcriptional activator Myb (Homo sapiens) (UniProt P10242); experiment: ATG_Myb_CIS: Attagene CIS-FACTORIAL HepG2 Assay for human Myeloblastosis (Myb) Proto-Oncogene Transcription Factor (AID 2282986); details: HepG2 Attagene CIS-FACTORIAL Myb reporter transcription; actives raise or lower the signal
Outline: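 In this HepG2 transient-transfection format, cis-regulated reporter mRNA is quantified 24 h post-dosing by RT-PCR with capillary electrophoresis, fitted bidirectionally to DMSO baseline.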

[3] = molecular target: Nuclear respiratory factor 1 (Homo sapiens) (UniProt Q16656); experiment: ATG_NRF1_CIS: Attagene CIS-FACTORIAL HepG2 Assay for human Nuclear Respiratory Factor 1 (NRF1) Orphan Gene (AID 2282987); details: HepG2 NRF1 cis-element reporter, Attagene multiplex; actives raise or lower the signal
Outline: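 Using DMSO as baseline, gain- or loss-of-signal was fitted for reporter mRNA levels in HepG2 cells transiently transfected with cis-regulated reporter units. Samples were taken 24 h after dosing and read by RT-PCR with capillary electrophoresis.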

[4] = ATG_NFI_CIS: Attagene CIS-FACTORIAL HepG2 Assay for human Nuclear Factor I (NFI) (AID 2282989); details: HepG2 cis-regulatory reporter, NFI response element transcription; actives raise or lower the signal
Outline: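 Reporter transcripts were measured by RT-PCR with fluorescent primer extension and capillary electrophoresis 24 h post-treatment. HepG2 cells carried transiently transfected cis-regulated reporter constructs reporting endogenous factor activity; gain or loss fitted against DMSO baseline.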

[5] = molecular target: Myc proto-oncogene protein (Homo sapiens) (UniProt P01106); experiment: ATG_Myc_CIS: Attagene CIS-FACTORIAL HepG2 Assay for human Myelocytomatosis (Myc) Proto-Oncogene Transcription Factor (AID 2282990); details: HepG2, Attagene cis-reporter transcription factor activity; actives raise or lower the signal
Outline: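 Cells of the HepG2 human liver line bear multiple cis-driven reporter transcription units. Reporter mRNA after 24 h exposure is reverse-transcribed, amplified, labelled and resolved by capillary electrophoresis, with gain- or loss-of-signal fitting relative to DMSO.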

[6] = ATG_NF_kB_CIS: Attagene CIS-FACTORIAL HepG2 Assay for human Nuclear Factor Kappa B (NF-kB) (AID 2282991); details: HepG2 Attagene cis-factorial NF-kB reporter mRNA; actives raise or lower the signal
Outline: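 Endpoint from a 52-component multiplexed HepG2 reporter panel: cis-regulated transcription units transiently transfected, 24 h dosing, reporter mRNA quantified by RT-PCR and capillary electrophoresis, scored as increase or decrease against DMSO.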

[7] = ATG_NRF2_ARE_CIS: Attagene CIS-FACTORIAL HepG2 Assay for human Nuclear Factor Erythroid 2 Related Factor 2 (NFR2) response to Antioxidant Response Elements (ARE) (AID 2282992); details: HepG2 Attagene ARE/NRF2 reporter, transcription factor activity; actives raise or lower the signal
Outline: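 Endogenous transcription factor activity read out as reporter transcript levels (RT-PCR plus capillary electrophoresis, fluorescence) in transiently transfected HepG2 cells. Measured at 24 h after dosing; gain or loss of signal fitted versus DMSO.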

[8] = ATG_Oct_MLP_CIS: Attagene CIS-FACTORIAL HepG2 Assay for human Octamer-Binding Transcription Factor (Oct) (AID 2282993); details: HepG2 Attagene cis-factorial Oct reporter, mRNA; actives raise or lower the signal
Outline: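 Readout is reporter transcript level from RT-PCR with fluorescent primer extension and capillary electrophoresis, fitted in both directions against DMSO. Transfected HepG2 reporter units report endogenous factor activity after 24 h dosing.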

[9] = molecular target: Cellular tumor antigen p53 (Homo sapiens) (UniProt P04637); experiment: ATG_p53_CIS: Attagene CIS-FACTORIAL HepG2 Assay for human p53 Transcription Factor (AID 2282994); details: HepG2 p53 cis-element reporter, Attagene mRNA; actives raise or lower the signal
Outline: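 Endogenous p53 activity read in transiently transfected HepG2 from a cis-element-driven reporter transcript after 24 h exposure. RNA reverse-transcribed, PCR-amplified, fluorescently labelled and sized by capillary electrophoresis; gain or loss fitted against DMSO baseline.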

[10] = ATG_M_06_TRANS: Attagene TRANS-FACTORIAL HepG2 Assay for M06 Transcription Factor (Internal Marker) (AID 2282983; active means hit-call score of the fitted dose curve at least 0.9, where 1 is the maximum); details: HepG2 Attagene TRANS M06 internal marker reporter
Outline: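 Background control endpoint: reporter mRNA from transiently transfected HepG2 after 24 h dosing, detected by RT-PCR with capillary electrophoresis fluorescence. Analysed for gain versus DMSO.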

[11] = molecular target: Nuclear receptor subfamily 4 group A member 2 (Homo sapiens) (UniProt P43354); experiment: ATG_NURR1_TRANS: Attagene TRANS-FACTORIAL HepG2 Assay for human Nuclear Receptor Related Protein 1 (NURR1) (AID 2282985; active means hit-call score of the fitted dose curve at least 0.9, where 1 is the maximum); details: HepG2 Attagene TRANS reporter, mRNA readout
Outline: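 Measures transcriptional activation by an exogenous NR-Gal4 chimera in transfected HepG2 liver cells. After 24 h, reporter RNA is reverse-transcribed, amplified and resolved by capillary electrophoresis; DMSO defines baseline.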

[12] = molecular target: Hepatocyte nuclear factor 4-alpha (Homo sapiens) (UniProt P41235); experiment: ATG_HNF4a_TRANS: Attagene TRANS-FACTORIAL HepG2 Assay for human Hepatocyte Nuclear Factor 4 alpha (HNF4a) (AID 2282982; active means hit-call score of the fitted dose curve at least 0.9, where 1 is the maximum); details: HepG2 HNF4a transactivation reporter, mRNA readout
Outline: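 Multiplexed reporter assay: transfected HepG2, 24 h exposure, total RNA → oligo(dT) RT → PCR → 6-FAM extension → HpaI digest → CE fluorescence. DMSO = negative control.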

[13] = BSK_3C_TissueFactor: BioMAP Diversity Plus: 3C Assay for Tissue Factor Biomarker Activity (AID 2282997); details: BioMAP 3C HUVEC, tissue factor biomarker readout; actives raise or lower the signal
Outline: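 After a 24 h chemical exposure of primary human umbilical vein endothelial cells, Tissue Factor levels were quantified by ELISA.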

[14] = BSK_3C_uPAR: BioMAP Diversity Plus: 3C Assay for Urokinase-type plasminogen activator receptor (uPAR) Biomarker Activity (AID 2282998); details: BioMAP 3C HUVEC, uPAR biomarker ELISA; actives raise or lower the signal
Outline: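 Cell-surface uPAR on HUVEC (3C system) read by ELISA at 24 h post-treatment, with DMSO as baseline and fitting in both directions. Parallel cultures stained with SRB to flag overt cytotoxicity.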

[15] = BSK_3C_VCAM1: BioMAP Diversity Plus: 3C Assay for Vascular cell adhesion molecule 1 (VCAM1) Biomarker Activity (AID 2282999); details: BioMAP 3C HUVEC, VCAM1 ELISA, cytokine-stimulated; actives raise or lower the signal
Outline: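 Activity fitted in both directions relative to DMSO, with ELISA measurement of the surface marker on primary HUVEC (3C) at 24 h post-treatment; parallel SRB staining (0.1% SRB, TCA-fixed, 560 nm) flagged overt cytotoxicity.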

Nuclear respiratory factor 1 (Homo sapiens), sequence (Q16656 whole entry, looked up): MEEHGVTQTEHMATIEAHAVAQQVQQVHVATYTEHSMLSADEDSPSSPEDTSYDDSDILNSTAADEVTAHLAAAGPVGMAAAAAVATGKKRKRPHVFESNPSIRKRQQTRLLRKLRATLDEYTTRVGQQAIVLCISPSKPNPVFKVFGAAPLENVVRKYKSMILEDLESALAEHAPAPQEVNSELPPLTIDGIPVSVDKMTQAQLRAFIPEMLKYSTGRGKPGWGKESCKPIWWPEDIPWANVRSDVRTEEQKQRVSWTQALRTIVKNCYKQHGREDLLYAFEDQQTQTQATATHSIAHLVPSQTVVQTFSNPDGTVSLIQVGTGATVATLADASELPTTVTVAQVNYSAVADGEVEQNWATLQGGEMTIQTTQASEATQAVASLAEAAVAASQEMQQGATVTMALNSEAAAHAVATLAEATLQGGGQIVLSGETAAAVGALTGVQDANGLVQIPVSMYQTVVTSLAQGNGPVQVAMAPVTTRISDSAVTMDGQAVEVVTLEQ
Myc proto-oncogene protein (Homo sapiens), sequence (P01106 whole entry, looked up): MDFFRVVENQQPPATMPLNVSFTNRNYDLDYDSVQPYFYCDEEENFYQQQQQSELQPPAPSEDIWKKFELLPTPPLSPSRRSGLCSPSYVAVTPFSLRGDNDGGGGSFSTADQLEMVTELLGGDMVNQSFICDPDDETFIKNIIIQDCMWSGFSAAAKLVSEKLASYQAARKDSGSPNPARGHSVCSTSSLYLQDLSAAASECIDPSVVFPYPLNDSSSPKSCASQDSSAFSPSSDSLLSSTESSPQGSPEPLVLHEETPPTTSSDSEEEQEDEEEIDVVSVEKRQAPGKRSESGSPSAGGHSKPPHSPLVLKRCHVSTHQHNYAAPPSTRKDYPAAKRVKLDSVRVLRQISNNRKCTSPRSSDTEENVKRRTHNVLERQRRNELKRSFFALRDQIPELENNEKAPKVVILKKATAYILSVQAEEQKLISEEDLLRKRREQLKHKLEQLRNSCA
Transcriptional activator Myb (Homo sapiens), sequence (P10242 whole entry, looked up): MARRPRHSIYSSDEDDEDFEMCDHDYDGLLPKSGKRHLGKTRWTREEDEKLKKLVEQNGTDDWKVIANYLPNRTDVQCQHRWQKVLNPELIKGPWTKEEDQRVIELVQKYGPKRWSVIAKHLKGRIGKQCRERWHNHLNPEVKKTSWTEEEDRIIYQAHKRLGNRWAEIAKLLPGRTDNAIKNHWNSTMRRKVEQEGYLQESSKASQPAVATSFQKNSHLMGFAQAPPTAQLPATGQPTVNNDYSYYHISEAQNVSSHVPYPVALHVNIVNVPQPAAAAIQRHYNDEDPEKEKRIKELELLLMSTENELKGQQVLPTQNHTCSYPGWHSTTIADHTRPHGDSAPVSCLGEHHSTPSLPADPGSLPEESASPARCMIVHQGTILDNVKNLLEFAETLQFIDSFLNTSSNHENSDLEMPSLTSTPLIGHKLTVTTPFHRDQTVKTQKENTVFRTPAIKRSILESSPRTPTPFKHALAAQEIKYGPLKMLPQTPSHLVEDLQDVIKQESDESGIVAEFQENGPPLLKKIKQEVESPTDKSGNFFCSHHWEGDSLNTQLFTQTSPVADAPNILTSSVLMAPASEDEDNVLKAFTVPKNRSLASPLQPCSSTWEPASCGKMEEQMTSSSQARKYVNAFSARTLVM
Cellular tumor antigen p53 (Homo sapiens), sequence (P04637 whole entry, looked up): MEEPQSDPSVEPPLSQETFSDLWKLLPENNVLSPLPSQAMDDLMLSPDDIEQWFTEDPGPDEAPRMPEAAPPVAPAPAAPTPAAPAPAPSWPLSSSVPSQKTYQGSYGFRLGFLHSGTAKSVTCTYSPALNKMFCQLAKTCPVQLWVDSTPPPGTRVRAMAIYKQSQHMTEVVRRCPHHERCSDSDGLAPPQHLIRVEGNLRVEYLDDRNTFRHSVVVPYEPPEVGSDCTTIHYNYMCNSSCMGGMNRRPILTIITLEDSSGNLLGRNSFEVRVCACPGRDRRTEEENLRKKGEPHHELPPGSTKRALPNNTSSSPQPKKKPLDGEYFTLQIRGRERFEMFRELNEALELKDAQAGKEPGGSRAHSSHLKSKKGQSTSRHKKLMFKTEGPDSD
Nuclear receptor subfamily 4 group A member 2 (Homo sapiens), sequence (P43354 whole entry, looked up, the tested form may be a part): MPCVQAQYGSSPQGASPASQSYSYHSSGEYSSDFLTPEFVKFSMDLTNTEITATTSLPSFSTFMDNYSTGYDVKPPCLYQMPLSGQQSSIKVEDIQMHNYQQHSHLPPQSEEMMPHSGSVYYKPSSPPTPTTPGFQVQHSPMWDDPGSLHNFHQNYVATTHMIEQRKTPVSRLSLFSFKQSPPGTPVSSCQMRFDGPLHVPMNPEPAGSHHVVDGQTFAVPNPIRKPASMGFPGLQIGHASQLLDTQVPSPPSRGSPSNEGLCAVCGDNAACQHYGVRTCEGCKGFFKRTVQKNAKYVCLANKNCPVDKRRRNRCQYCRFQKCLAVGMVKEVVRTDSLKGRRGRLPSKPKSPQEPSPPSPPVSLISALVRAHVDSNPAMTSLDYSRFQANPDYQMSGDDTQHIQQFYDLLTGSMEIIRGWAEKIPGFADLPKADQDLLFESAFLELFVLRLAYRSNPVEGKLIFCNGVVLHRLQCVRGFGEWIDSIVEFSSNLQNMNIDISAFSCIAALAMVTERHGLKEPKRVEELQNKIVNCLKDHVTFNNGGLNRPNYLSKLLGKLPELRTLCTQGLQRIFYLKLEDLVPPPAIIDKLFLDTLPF
Hepatocyte nuclear factor 4-alpha (Homo sapiens), sequence (P41235 whole entry, looked up): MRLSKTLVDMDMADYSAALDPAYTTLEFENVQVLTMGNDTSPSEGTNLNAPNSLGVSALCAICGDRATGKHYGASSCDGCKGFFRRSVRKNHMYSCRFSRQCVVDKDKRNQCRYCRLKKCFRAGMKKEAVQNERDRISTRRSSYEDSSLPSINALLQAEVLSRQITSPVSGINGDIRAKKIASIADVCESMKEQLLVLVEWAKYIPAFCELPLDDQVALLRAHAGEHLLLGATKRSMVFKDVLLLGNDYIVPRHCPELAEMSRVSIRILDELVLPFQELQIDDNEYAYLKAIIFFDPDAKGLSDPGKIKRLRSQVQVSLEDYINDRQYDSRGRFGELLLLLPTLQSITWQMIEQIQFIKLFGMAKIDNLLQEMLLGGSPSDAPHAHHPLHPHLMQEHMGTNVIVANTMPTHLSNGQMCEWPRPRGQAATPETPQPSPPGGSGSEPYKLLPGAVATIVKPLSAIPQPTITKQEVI

## CC(=O)c1cccnc1
[1]
  outcome: inactive
[2]
  outcome: inactive
[3]
  outcome: inactive
[4]
  outcome: inactive
[5]
  outcome: inactive
[6]
  outcome: inactive
[7]
  outcome: inactive
[8]
  outcome: inactive
[9]
  outcome: inactive

## CC(C)(C)C1CCC(O)CC1 (centres undefined)
[10]
  outcome: inactive
[2]
  outcome: inactive
[3]
  outcome: inactive
[4]
  outcome: inactive
[5]
  outcome: inactive
[6]
  outcome: inactive
[7]
  outcome: inactive
[8]
  outcome: inactive
[9]
  outcome: inactive

## CC1=CC[C@@H]2C[C@H]1C2(C)C
[10]
  outcome: inactive
[11]
  outcome: inactive
[2]
  outcome: inactive
[3]
  outcome: inactive
[4]
  outcome: inactive
[5]
  outcome: inactive
[6]
  outcome: inactive
[7]
  outcome: inactive
[8]
  outcome: inactive

## CCCCCCCCCCO[C@@H]1O[C@H](CO)[C@@H](O)[C@H](O)[C@H]1O
[11]
  outcome: inactive
[2]
  outcome: inactive
[5]
  outcome: inactive
[7]
  AC50: 100 µM (active)
[8]
  outcome: inactive

## CCC(CC)CO
[12]
  outcome: inactive
[2]
  outcome: inactive
[4]
  outcome: inactive
[5]
  outcome: inactive
[6]
  outcome: inactive
[7]
  outcome: inactive
[8]
  outcome: inactive

## CCCCCCCOC(C)=O
[10]
  outcome: inactive
[11]
  outcome: inactive
[2]
  outcome: inactive
[3]
  outcome: inactive
[4]
  outcome: inactive
[5]
  outcome: inactive
[7]
  outcome: inactive
[8]
  outcome: inactive
[9]
  outcome: inactive

## OCC(F)(OC(F)(F)C(F)(OC(F)(F)C(F)(F)C(F)(F)F)C(F)(F)F)C(F)(F)F (centres undefined)
[13]
  outcome: inactive
[14]
  outcome: inactive
[15]
  AC50: 3.72 µM (active)
  outcome: inactive

## CCOC(=O)CC1(C)OCC(C)O1 (centres undefined)
[10]
  outcome: inactive
[2]
  outcome: inactive
[4]
  outcome: inactive
[5]
  outcome: inactive
[6]
  outcome: inactive
[7]
  outcome: inactive
[8]
  outcome: inactive
[9]
  outcome: inactive

## CCCC1CCC(=O)CC1
[10]
  outcome: inactive
[1]
  outcome: inactive
[11]
  outcome: inactive
[2]
  outcome: inactive
[4]
  outcome: inactive
[5]
  outcome: inactive
[7]
  outcome: inactive
[8]
  outcome: inactive

## CC(C)N1C(=O)c2ccccc2C1=O
[10]
  outcome: inactive
[1]
  outcome: inactive
[2]
  outcome: inactive
[3]
  outcome: inactive
[4]
  outcome: inactive
[5]
  outcome: inactive
[6]
  outcome: inactive
[7]
  outcome: inactive
[8]
  outcome: inactive
[9]
  outcome: inactive

## CC(C)CCCC(C)(C)O
[1]
  outcome: inactive
[2]
  outcome: inactive
[3]
  outcome: inactive
[4]
  outcome: inactive
[5]
  outcome: inactive
[6]
  outcome: inactive
[7]
  outcome: inactive
[8]
  outcome: inactive
[9]
  outcome: inactive
[13]
  outcome: inactive
[14]
  outcome: inactive
[15]
  outcome: inactive

## C=CCOC(=O)/C=C\C(=O)OCC=C
[12]
  outcome: inactive
[1]
  outcome: inactive
[11]
  outcome: inactive
[2]
  outcome: inactive
[4]
  outcome: inactive
[5]
  outcome: inactive
[6]
  AC50: 15.8 µM (active)
[7]
  AC50: 6.75 µM (active)
[8]
  outcome: inactive
[9]
  AC50: 156 µM (active)

## Cc1ccncc1
[10]
  outcome: inactive
[2]
  outcome: inactive
[3]
  outcome: inactive
[4]
  outcome: inactive
[7]
  outcome: inactive
[8]
  outcome: inactive
[9]
  outcome: inactive

## [Na+]
[11]
  outcome: inactive
[2]
  outcome: inactive
[3]
  outcome: inactive
[6]
  outcome: inactive
[7]
  outcome: inactive
[8]
  outcome: inactive
[9]
  outcome: inactive

## CC1=CCC(C(C)C)=CC1
[11]
  outcome: inactive
[2]
  outcome: inactive
[3]
  outcome: inactive
[4]
  outcome: inactive
[5]
  outcome: inactive
[7]
  outcome: inactive
[8]
  outcome: inactive
[9]
  outcome: inactive

## CCCCCCCCCCCCOCCOS(=O)(=O)O
[10]
  outcome: inactive
[1]
  outcome: inactive
[11]
  outcome: inactive
[2]
  outcome: inactive
[4]
  outcome: inactive
[5]
  outcome: inactive
[6]
  outcome: inactive
[7]
  outcome: inactive
[8]
  outcome: inactive
[9]
  outcome: inactive

## CCCCCCCCCCCCOC(C)=O
[10]
  outcome: inactive
[1]
  outcome: inactive
[11]
  outcome: inactive
[2]
  outcome: inactive
[3]
  outcome: inactive
[4]
  outcome: inactive
[5]
  outcome: inactive
[6]
  outcome: inactive
[7]
  outcome: inactive
[8]
  outcome: inactive

## O=C(O)c1ccco1
[1]
  outcome: inactive
[2]
  outcome: inactive
[3]
  outcome: inactive
[4]
  outcome: inactive
[5]
  outcome: inactive
[7]
  outcome: inactive
[8]
  outcome: inactive
